Here are results for seven compounds from PubChem BioAssay (EPA / NIEHS).

Test [1] in a line: ACEA_ER_80hr: ACEA Biosciences xCELLigence Real-Time Cell Analysis on Estrogen Receptor Agonism for Proliferation (AID 2282667; active = hit-call score of the fitted dose curve at least 0.9, where 1 is the maximum). Particulars: T47D proliferation, impedance (xCELLigence), 80 h. In a few lines:
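Estrogen-driven proliferation is captured as electrode impedance in T47D cells 80 h after compound addition. Test articles ran at 8 concentrations, 1:4 dilutions from 100 uM final, in two replicate plates.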

Test [2] can be described thus: APR_HepG2_CellCycleArrest_24hr: Apredica 24-hour HepG2 Assay for Cell Cycle Arrest (AID 2282905).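 Also: cell cycle arrest scored as ratio of 2N to 4N nuclear DNA content.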 Particulars: imaging, actives raise or lower the signal. In a few lines:
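After 24 h exposure at 0.39–200 uM in 0.5% DMSO, fixed cells received Hoechst 33342 staining. Imaging quantified per-nucleus DNA content; gain or loss fitted against DMSO controls.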

The nature of test [3]: APR_HepG2_CellLoss_24hr: Apredica 24-hour HepG2 Assay for Cell Loss (AID 2282908).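 As to AC50: fit in both directions so a hit may be cell loss or gain.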 The conditions noted are these: high-content imaging. The procedure, abridged:
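Nuclei stained with Hoechst 33342 after formaldehyde fixation (3.7%) were imaged at 20x to count cells. Exposure lasted 24 hr, at ten concentrations from 0.39 to 200 uM in duplicate, with 0.5% v/v DMSO. Fit bidirectional, relative to DMSO.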

Test [4] can be described thus: APR_HepG2_MicrotubuleCSK_24hr: Apredica 24-hour HepG2 Assay for Microtubule CSK Stabilty (AID 2282909). Particulars: HepG2 microtubule cytoskeleton imaging, actives raise or lower the signal. In a few lines: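 Fixed HepG2 cells were stained for alpha-tubulin and imaged after 24 hr exposure to ten concentrations spanning 0.39–200 uM in 0.5% DMSO. Signal change was fitted in both directions relative to DMSO; taxol was the positive control.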

A short description of test [5]: APR_HepG2_MitoticArrest_24hr: Apredica 24-hour HepG2 Assay for Mitotic Arrest (AID 2282910). The conditions noted are these: high-content imaging, actives raise or lower the signal. In a few lines:
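HepG2, 24 hr dosing, 0.39–200 uM, 0.5% DMSO final. Formaldehyde-fixed, Triton-permeabilised, anti-phospho-histone H3 plus Hoechst. ArrayScan imaging at 20x; bidirectional fit vs DMSO baseline.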

Test [6] in a line: APR_HepG2_MitoMembPot_24hr: Apredica 24-hour HepG2 Assay for Mitochondrial Membrane Potential (AID 2282911). Particulars: imaging, actives raise or lower the signal. The procedure, abridged:
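Mitochondrial dye uptake (MitoTracker Red CMXRos, 250 nM, 30 min pre-fixation) in HepG2 after 24 hr compound exposure, 0.39–200 uM; ArrayScan images at 20x, activity fitted in both directions relative to DMSO.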

Test [7] can be described thus: APR_HepG2_MitoMass_24hr: Apredica 24-hour HepG2 Assay for Mitochondrial Mass (AID 2282912). The conditions noted are these: high-content imaging, actives raise or lower the signal. In a few lines:
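Endpoint is MitoTracker Red CMXRos (250 nM, 30 min, pre-fixation) intensity from 20x high-content imaging, nuclei located by Hoechst. Human HepG2 cells received ten concentrations from 0.39 to 200 uM in 0.5% DMSO for 24 hr, duplicate wells. Bidirectional fit relative to DMSO.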

A short description of test [8]: APR_HepG2_CellCycleArrest_72hr: Apredica 72-hour HepG2 Assay for Cell Cycle Arrest (AID 2282914). The conditions noted are these: high-content imaging, actives raise or lower the signal. The procedure, abridged: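 Using multiplexed high-content imaging, HepG2 nuclei stained with Hoechst 33342 (2 ug/mL) were analysed for DNA content after fixation and permeabilization. Treatment lasted 72 hr across 0.39–200 uM in duplicate with final DMSO 0.5% v/v; DMSO served as negative control.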

A short description of test [9]: APR_HepG2_CellLoss_72hr: Apredica 72-hour HepG2 Assay for Cell Loss (AID 2282915). Particulars: high-content imaging. The procedure, abridged: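 HepG2 cells exposed 72 h to compound at 0.39–200 uM (10 concentrations, duplicate) in 0.5% DMSO. Fixed with 3.7% formaldehyde and Hoechst 33342-stained. Imaged at 20x; nuclear count gives cell number, fitted bidirectionally versus DMSO.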

The nature of test [10]: APR_HepG2_P-H2AX_72hr: Apredica 72-hour HepG2 Assay for H2AX Phosphorylation (AID 2282916).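 Also: phospho-histone H2A.x immunostain intensity per cell marking DNA damage.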 The conditions noted are these: imaging, actives raise or lower the signal. In a few lines: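 Phospho-histone H2A.x immunofluorescence, multiplexed with Hoechst and c-Jun, quantified by high-content imaging. Compounds applied to HepG2 for 72 h across ten concentrations (0.39–200 uM, 0.5% DMSO), in duplicate; DMSO baseline.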

A short description of test [11]: APR_HepG2_MitoMembPot_72hr: Apredica 72-hour HepG2 Assay for Mitochondrial Membrane Potential (AID 2282917). Particulars: imaging, actives raise or lower the signal. The procedure, abridged:
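HepG2 cells dosed 72 hr with compound at 0.39–200 uM in duplicate, 0.5% v/v DMSO final. Mitochondria stained with 250 nM MitoTracker Red CMXRos for 30 min before formaldehyde fixation, imaged by high-content fluorescence; bidirectional fit versus DMSO.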

Test [12] can be described thus: APR_HepG2_MitoticArrest_72hr: Apredica 72-hour HepG2 Assay for Mitotic Arrest (AID 2282918). Particulars: high-content imaging, actives raise or lower the signal. In a few lines: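 Using high-content imaging of fixed HepG2 cells, phospho-histone H3 signal was measured following a 72 hr incubation with ten-point compound dilutions up to 200 uM. DMSO served as the negative control and baseline for bidirectional curve fitting.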

Test [13] is described as follows: APR_HepG2_MicrotubuleCSK_72hr: Apredica 72-hour HepG2 Assay for Microtubule CSK Stabilty (AID 2282919). Particulars: HepG2 microtubule cytoskeleton, high-content imaging, actives raise or lower the signal. The procedure, abridged: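 HepG2, 72 hr cmpd exposure, 0.39–200 uM (10 pts, duplicate), 0.5% DMSO. 3.7% formaldehyde fix, 0.5% Triton perm, anti-alpha-tubulin/Cy5 plus Hoechst. HCS fluorescence intensity; bidirectional fit vs DMSO baseline; taxol as positive control.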

Test [14] can be described thus: APR_HepG2_P-H2AX_24hr: Apredica 24-hour HepG2 Assay for H2AX Phosphorylation (AID 2282920). The conditions noted are these: high-content imaging, actives raise or lower the signal. The procedure, abridged:
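Human HepG2 liver cells, treated 24 hr with test chemicals (0.39–200 uM, final DMSO 0.5% v/v), are fixed and co-stained for phospho-H2A.x and c-Jun with Hoechst. Imaged intensity is fitted in both directions against DMSO controls.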

The nature of test [15]: APR_HepG2_StressKinase_72hr: Apredica 72-hour HepG2 Assay for Stress Kinase (AID 2282921). The conditions noted are these: HepG2 stress kinase (phospho-c-Jun) imaging, actives raise or lower the signal. The procedure, abridged: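 Stress kinase signal is phospho-c-Jun immunofluorescence (1:500 primary, Cy3 secondary) in fixed, permeabilized human HepG2 cells imaged at 20x. Exposure lasted 72 hr over ten concentrations from 0.39 to 200 uM, 0.5% DMSO, in duplicate. Bidirectional fit versus DMSO.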

The nature of test [16]: APR_HepG2_StressKinase_24hr: Apredica 24-hour HepG2 Assay for Stress Kinase (AID 2282922). The conditions noted are these: HepG2 stress kinase (phospho-c-Jun) imaging, actives raise or lower the signal. In a few lines:
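Read-out: phospho-c-Jun immunofluorescence (Cy3 secondary) quantified by high-content imaging at 20x, nuclei defined by Hoechst 33342. Human HepG2 liver cells dosed 24 hr, 0.39–200 uM, DMSO 0.5% v/v; gain or loss of signal fitted relative to DMSO.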

Test [17] in a line: APR_HepG2_MitoMass_72hr: Apredica 72-hour HepG2 Assay for Mitochondrial Mass (AID 2282924).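 Also: MitoTracker Red CMXRos stain intensity per cell imaged as mitochondrial mass.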 Particulars: high-content imaging, actives raise or lower the signal. The procedure, abridged:
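Read-out: MitoTracker Red fluorescence intensity from automated imaging (20x, six fields per well) in human HepG2 liver cells. Dosing ran 72 hr, 0.39–200 uM, 0.5% DMSO; bidirectional curve fitting versus DMSO baseline.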

A short description of test [18]: APR_HepG2_NuclearSize_72hr: Apredica 72-hour HepG2 Assay for Nuclear Size (AID 2282925). The conditions noted are these: high-content imaging, actives raise or lower the signal. The procedure, abridged:
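Read-out: nuclear diameter from Hoechst 33342 images (ArrayScan, 20x, six fields/well), via cell-cycle image analysis. HepG2 were dosed 0.39–200 uM for 72 hr in 0.5% DMSO. Bidirectional fit relative to DMSO.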

The nature of test [19]: APR_HepG2_NuclearSize_24hr: Apredica 24-hour HepG2 Assay for Nuclear Size (AID 2282907). The conditions noted are these: high-content imaging, actives raise or lower the signal. In a few lines:
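Nuclear size from Hoechst 33342-stained, formaldehyde-fixed HepG2 nuclei imaged by high-content microscopy, after 24 h dosing at ten concentrations from 0.39 to 200 uM in 0.5% DMSO; gain or loss relative to DMSO baseline.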

Test [20] in a line: APR_HepG2_p53Act_24hr: Apredica 24-hour HepG2 Assay for p53 Activation (AID 2282913).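 Also: p53 protein immunofluorescence averaged per cell in HepG2 with Hoechst nuclei.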 Particulars: high-content imaging, actives raise or lower the signal. In a few lines: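 Following 24 hr dosing of HepG2 at 0.39–200 uM, the cells undergo formaldehyde fixation, Triton permeabilization and multiplexed antibody labeling that includes p53 (Cy5). Signal from the imaging is referenced to DMSO solvent controls.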

Results filed as inconclusive are left out. Activity calls are given as the source filed them. The calls were made as follows, unless noted: active = hit-call score of the fitted dose curve at least 0.9, where 1 is the maximum; inactive = score below 0.9.

As to `NC(N)=O`, the compound was classed as inactive in test [1], in test [2], in test [3], in [4], in test [5] and in test [6]. In addition, the call in [7], in [8], in test [9], in [10], in test [11] and in test [12] was inactive. Besides, the compound was classed as inactive in [13], in [14], in [15], in test [16], in [17] and in test [18].
With `OC[C@H]1O[C@@](CO)(O[C@H]2O[C@H](CO)[C@@H](O)[C@H](O)[C@H]2O)[C@@H](O)[C@@H]1O`, the outcome in test [1], in [2], in [19], in test [3], in test [4] and in [5] was inactive. The compound was classed as inactive in test [6], in [9], in [10], in test [11], in test [12] and in test [13]. For the same compound, the outcome in [14], in test [15], in test [16], in test [17] and in [18] was inactive.
Regarding `OCCNCCO`, the call in [1], in test [2], in [3], in [4], in test [5] and in [6] was inactive. In addition, the call in [7], in test [9], in test [10], in [11], in test [12] and in [13] was inactive. Further, the outcome in [14], in test [15], in [16], in [17] and in [18] was inactive.
With `CCCCCCCC/C=C\CCCCCCCC(=O)OC[C@@H](O)[C@H]1OC[C@H](O)[C@H]1O`, the compound was called inactive in [1], in test [2], in test [3], in [4], in test [5] and in test [6]. For the same compound, the call in test [20], in test [8], in [9], in [10], in test [11] and in [12] was inactive. Moreover, the call in test [13], in test [14], in test [15], in test [16], in [17] and in test [18] was inactive.
Consider `Cc1ccc(S(=O)(=O)NC(=O)NN2CCCCCC2)cc1`, for which the result in test [1], in test [2], in test [3], in test [4], in test [5] and in test [6] was inactive. Besides, the compound was called inactive in test [9], in test [10], in test [11], in [12], in [13] and in test [14]. In addition, the outcome in [15], in test [16], in test [17] and in test [18] was inactive.
Turning to `CCn1nc(C)c2c1C(=O)NCC(c1ccc(O)cc1)=N2`, the outcome in [1], in [2], in test [3], in test [4], in test [5] and in test [6] was inactive. Besides, the outcome in test [20], in test [9], in [10], in [11], in test [12] and in [13] was inactive. Also, the compound was classed as inactive in [14], in [15], in [16], in [17] and in test [18].
One may read the AC50 as the midpoint of the concentration-response curve, whichever way the signal moves. Turning to `CCc1ccc(O)c(C(C)(C)C)c1`, the outcome in test [1], in test [20], in test [8], in [11], in test [13] and in test [14] was inactive. The result in [16], in test [17] and in test [18] was inactive. Further, the AC50 in test [2] is 98.1 µM (active); in [3], 83.8 µM (active); in [4], 80.7 µM (active); in test [5], 101 µM (active); in [6], 86.2 µM (active); in [9] it was 80.7 µM (active). Also, the AC50 in test [10] is 79.6 µM (active); in test [12], 81.3 µM (active); in test [15], 84.8 µM (active).
